L3MBTL1 block: inhibitors of human L3MBTL1; AlphaScreen L3MBTL1–H3K9me1 peptide binding; Potency, µM (series often up to 57.1 µM), hits mostly inhibitors; 230,000 compounds, 0.66% hits; AID 485360; further: nearly all actives have a fitted effect of over 60% in size
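Displacement of a biotinylated histone H3(1-15) peptide monomethylated at Lys9 (75 nM) from L3MBTL1 (50 nM) was measured by AlphaScreen after a 30 min room-temperature compound incubation; cefsulodin titration served as intraplate control.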
G9a inh: blocks human histone lysine methyltransferase G9a; G9a H3K9 monomethylation, AlphaScreen, 2 h; AID 504332; Potency, µM (top dose mostly 102 µM), usual class: inhibitors; Q96KQ7; 350,000 compounds, 8.8% hits; further: nearly all actives have a fitted effect of over 75% in size
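AlphaScreen detection with an anti-monomethyl H3K9 antibody quantified product after a 2 h room-temperature reaction containing 500 nM biotinylated H3K9 peptide, 20 µM SAM and 20 nM enzyme, which had been preincubated 15 min with compound.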
PI5P4K alpha inh: PI5P4K alpha (human) kinase inhibition | max response, % | PI5P4Kalpha enzyme, ADP-Glo luminescence, 60 min; hits give low values | AID 652105 | 330,000 compounds, 1.2% hits | P48426; active means max response of -50% or lower; inconclusive means between -30% and -50%; inactive means -30% or higher; further: value at the top dose of about 77 µM
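ADP-Glo luminescence end-point after a 60 min room-temperature kinase reaction. PI5P4Kalpha and substrate in HEPES pH 7.4 buffer with EGTA, 0.1% CHAPS and 5% DMSO; ATP at 5 microM final.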
JMJD2A Tudor inh: inhibitors of human JMJD2A Tudor domain; O75164; AlphaScreen JMJD2A-Tudor / H3K4me3 peptide binding; Potency, µM (top dose mostly 114 µM), hits mostly inhibitors; 390,000 compounds, 4.4% hits; AID 504339; further: nearly all actives have a fitted effect of over 50% in size
HP1b binding inh: blocks HP1-beta chromodomain binding to methylated histone tails | 390,000 compounds, 0.56% hits | Potency, µM (highest dose often 114 µM), hits mostly inhibitors | AlphaScreen HP1-beta / biotin-H3K9me3 peptide binding | P83916; further: nearly all actives have a fitted effect of over 70% in size
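Compound inhibition of the preformed complex between 50 nM HP1-beta and 50 nM biotinylated H3K9me3 peptide was read by AlphaScreen. Buffer was PBS pH 7.4 with 0.01% Tween-20. Incubations ran 30 min at room temperature, with 10 ug/mL donor/acceptor beads.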
BAZ2B block: inhibitors of human BAZ2B bromodomain | 360,000 compounds, 4.4% hits | AlphaScreen BAZ2B-H3K14Ac peptide displacement | Q9UIF8 | Potency, µM (top dose mostly 114 µM), actives largely listed as inhibitors; further: nearly all actives have a fitted effect of over 60% in size
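BAZ2B 50 nM plus b-H3(5-23)K14Ac 50 nM, PBS pH 7.4/0.01% Tween-20, 30 min RT; compound added (max 110 uM), 30 min RT; streptavidin donor/Ni-chelate acceptor beads 10 ug/mL final, 20 min dark; AlphaScreen read.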
A number is an active result; n = inactive; u = inconclusive; x = not tested or not shown; [ ] = remark or other dose. Sampled rows, rich in hits. Any-hit rate of the full collection: about 11%. Unless noted, the call rests on the fitted dose curve; in most records, active means well fitted inhibition curve with a large enough effect; inconclusive means small, poorly fitted or top-dose-only effect; inactive means no such curve, though single readings can be large or run the other way.

SMILES	L3MBTL1 block	G9a inh	PI5P4K alpha inh	JMJD2A Tudor inh	HP1b binding inh	BAZ2B block
COC(=O)c1ccc(CN2CCN(CC=C(C)C)C(CCO)C2)cc1 (configuration not stated)	n	45µM	n	n	n	u
COc1ccc(Cl)cc1C(=O)Nc1ccc2oc(-c3ccc(C(C)(C)C)cc3)nc2c1	x	n	x	n	n	n
COc1ccc(C(=O)CSc2nnc(NC(=O)C3CC(=O)N(c4ccccc4C)C3)s2)cc1 (configuration not stated)	n	35.5µM	u	n	n	n
Cc1ccc2nc(SCC(=O)N(C)C3CCS(=O)(=O)C3)[nH]c2c1 (configuration not stated)	n	n[12.7 µM]	n	n	n	n
CC12CC(c3ccccc3O1)N(C(=O)c1ccco1)C(=S)N2c1ccccc1 (configuration not stated)	x	40µM	n	n	n	u
CCNC(=O)CSc1nc2ccccc2c(=O)n1OC	n	79.4µM	n	n	n	n
Cc1ccc(/C(O)=C2\C(=O)C(=O)N(C)C2c2cccc([N+](=O)[O-])c2)cc1 (configuration not stated)	n	79µM	n	n	n	n
COc1ccc2[nH]cc(CCNc3ccnc(-c4ccccc4Cl)n3)c2c1	x	n[0.501 µM]	x	x	x	x
O=C(CCn1c(=O)oc2ccccc21)n1c(=O)oc2ccccc21	n	79.4µM	n	n	n	n
COc1cccc(OC)c1C(=O)NC(=S)Nc1ccc2c(c1)C(=O)N(C)C2=O	n	u	n	n	n	n
COc1cc(Cl)cc(/C=N\NC(=O)c2ccc3c(c2)OCO3)c1O	x	x	n	x	x	x
CC(C)C[C@@H](NC(=O)[C@@H](Cc1ccccc1)NC(=O)c1cnccn1)B(O)O	x	n[12.7 µM]	x	x	x	x
Cc1cc(C)nc(SCc2ccc(C(=O)N/N=C/c3ccc(C(=O)O)cc3)cc2)n1	n	n	n	n	n	n
O=C(CN1CCN(S(=O)(=O)c2ccccc2F)CC1)N1CCc2ccccc2C1	n	x	n	0.794µM	n	x
Cc1cc2cc(C(=O)N3CCc4c([nH]c5ccccc45)C3c3ccccn3)ccc2o1 (configuration not stated)	x	u	n	35.5µM	n	39.8µM
O=C(NCS(=O)(=O)c1ccccc1)c1ccccc1	n	50.1µM	n	n	n	n
CCOC(=O)C1OC1C(=O)NC(CC(C)C)C(=O)NCCC(C)C (configuration not stated)	x	n	x	x	x	x
COc1cccc(NC(=O)CN(C)C(=O)c2ccc3[nH]c4c(c3c2)CC(C)CC4)c1 (configuration not stated)	n	35µM	n	u	n	40µM
CSc1nc(C)cc(C)c1C#N	n	n	-50.1	n	n	n
Cc1nc2nc(SCC(=O)NCc3ccccc3)nn2c(C)c1Cc1ccccc1Cl	x	n	x	n	n	n
Cc1ccc(-n2cccc2/C=C2\C(=N)N3N=C(c4ccco4)SC3=NC2=O)cc1	u	10µM	u	u	n	35µM
CC(C)OC(=O)CSc1nnc(Cc2ccccc2)n1Cc1ccco1	n	8.91µM	x	n	n	n
C[N+]1(C)[C@@H]2CC(OC(=O)C(O)(c3cccs3)c3cccs3)C[C@H]1[C@@H]1O[C@@H]12 (some centres not stated)	x	n[12.7 µM]	x	x	x	x
COc1cc(CN2CCCCC2)ccc1OCc1ccccc1	n	x	n	32µM	u	u
Cc1nc2ccccc2c(=O)n1/N=C/c1c(O)ccc2ccccc12	22µM	32µM	n	n	n	25µM
SMILES	L3MBTL1 block	G9a inh	PI5P4K alpha inh	JMJD2A Tudor inh	HP1b binding inh	BAZ2B block
Cn1nc(-c2ccccn2)nc2c(=O)n(C)c(=O)nc1-2	x	14.1µM	n	11.2µM	n	10µM
O=C(Nc1nonc1-c1ccc(Br)cc1)c1ccco1	x	n	x	n	n	n
O=C(CN1C(=O)S/C(=C\c2ccccc2)C1=O)NCCCn1ccnc1	x	35.5µM	n	u	n	u
Cc1ccccc1CCNC(=O)c1ccc2c(c1)c(C)c(C)n2C	x	u	x	u	n	u
CCOCCCNC(=O)C(=O)Nc1c2c(nn1-c1ccccc1)CSC2	x	n	x	n	n	n
CN(C)c1ccc(N=Nc2nc3ccccc3n2C)cc1	x	u	-59.3	10µM	14.1µM	2.82µM
C=C1CCN(C(C)C(=O)OCc2cccc(C)c2)S(=O)(=O)c2ccccc21 (configuration not stated)	x	x	x	n	n	x
O=C(O)CCN1C(=O)/C(=C\c2cccc(Oc3ccccc3)c2)SC1=S	x	50µM	n	u	u	50µM
Cn1c(N=Nc2ccccc2)nc2ccccc21	u	u	-74.3	u	u	50.1µM
CCCCNC(=S)NNC(=O)c1cc(-c2cccnc2)nc2ccccc12	x	79µM	n	n	n	n
O=C(c1cccc(Oc2ccc([N+](=O)[O-])cc2)c1)N1CCOCC1	x	n	n	n	n	n
COc1ccc(OC)c(CCNc2ncnc3onc(C)c23)c1	x	n	x	n	n	n
Cc1cc(NC(=S)N(CCN2CCCCC2)Cc2ccco2)ccc1Cl	n	39.8µM	n	n	n	u
OCCCNc1ccccc1	x	n[12.7 µM]	x	x	x	x
O=S(=O)(c1cccnc1)N1CCn2cccc2C1c1ccccc1F (configuration not stated)	n	45µM	n	n	n	u
CCOc1ccccc1NC(=O)CC1C(=O)NCCN1C(=O)c1ccc(F)cc1 (configuration not stated)	x	n	x	n	n	n
O=C(O)COc1ccc(/C=N/n2c(COc3ccccc3)nc3ccccc3c2=O)cc1	n	u	n	n	n	n
COc1cccc(NC(=O)CSc2nc3c([nH]c4ccccc43)c(=O)n2-c2ccccc2)c1	x	n	x	n	n	n
Cc1cc(Br)cc(C)c1OCC(=O)Nc1ccc(S(=O)(=O)Nc2ncccn2)cc1	x	n	x	n	n	n
COc1ccc(S(=O)(=O)Nc2cccc(-c3ccc(N4CCCCCC4)nn3)c2)c(OC)c1	x	45µM	n	n	n	n
Cc1ccccc1C(=O)OCc1cc(=O)n2c(C)csc2n1	x	n	x	n	n	n
Cc1ccc(C)c(CSc2nnc(-c3ccccn3)n2N)c1	n	n	n	40µM	n	x
O=C(Nc1ccc(Br)cc1)c1cccc(-n2cnnn2)c1	x	n	n	n	n	n
Nc1c(C(=O)c2ccccc2)sc2nsc(SCCN3CCOCC3)c12	n	x	n	n	n	n
